Screening results from PubChem.
A selection: hits, their analogues and other compounds. The true share with any hit is near 7.2%.
RE007 growth inh: less growth of the S. pombe RE007 Vpr strain; S. pombe RE007 Vpr strain, BacTiter-Glo ATP luminescence, 24 h; Potency, µM (series often up to 92.2 µM), inactives show at the highest dose activity change, negative = less growth, most hits filed as inhibitors; 0.21% of 360,000 active; active = well fitted falling curve with a large enough effect; inconclusive = small, poorly fitted or top-dose-only effect; inactive = no such curve, though single readings can be large or run the other way; note: nearly all actives have a fitted effect of over 50% in size
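Fission yeast RE007 carrying one integrated HIV-1 vpr copy, seeded at OD 0.01 in PMG+AL medium with 23 nL pinned compound. Grown 24 h at 30 degrees; viability read by BacTiter-Glo luminescence after 5 min.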
HCV inhibitor: HCV inhibition | Huh7.5.1 HCVcc-Cre infection, luciferase reporter, 44 h | Potency, µM (top dose mostly 41.8 µM), for inactives: at the top dose activity change, negative = inhibition, usual class: inhibitors | 3.4% of 340,000 active
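Antiviral activity was scored by luciferase reporter output from cells infected with HCVcc-Cre (~0.5 moi) in presence of compound, 44 h infection period, cells seeded 1,000/well 4 h prior.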
LASV entry inh: inhibitors of Lassa virus binding or cell entry | Lassa virus pseudotype entry inhibition, cell reporter | Potency, µM (titrated, usually from 37.9 µM), without a hit: at the top dose activity change, negative = inhibition, most hits filed as inhibitors | 1.2% of 300,000 active | AID 540256; calls by dose curve; tested in HEK293 cells; note: nearly all actives have a fitted effect of over 50% in size
FMDV antiviral: blocks foot and mouth disease virus. FMDV antiviral cell-based qHTS. Potency, µM (top dose mostly 57.9 µM), without a hit: at the highest dose activity change, negative = inhibition, actives largely listed as inhibitors. 1.2% of 410,000 active. AID 1159524; calls by dose curve; tested in HEK293T cells; note: read-out not given here; nearly all actives have a fitted effect of over 45% in size
Sm TGR block: inhibitors of Schistosoma mansoni thioredoxin glutathione reductase | Q962Y6 | purified TGR, DTNB reduction, TNB absorbance 405 nm | Potency, µM (top dose mostly 114 µM), inactives show top-dose activity change, negative = inhibition, actives largely listed as inhibitors | 3% of 360,000 active | AID 485364; note: nearly all actives have a fitted effect of over 60% in size
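TGR 20 nM + NADPH 100 uM (dispensed conc.), cpd preinc 15 min RT; start with NADPH (500 uM addition) then DTNB (15 mM addition). Kinetic TNB absorbance, 405 nm filter. Four-parameter Hill fit across titration.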
MARV entry inh: blocks Marburg virus binding to or entry into cells; 1.8% of 300,000 active; AID 540276; Potency, µM (series often up to 37.8 µM), for inactives: at the top dose activity change, negative = inhibition, hits mostly inhibitors; Marburg virus pseudotyped entry inhibition, cell reporter; calls by dose curve; tested in HEK293 cells
* marks the source's active call; other numbers are inactive results; ? = inconclusive; / = not tested or not shown; [ ] = another dose, or the depositor's remark. Unless noted, calls come from the whole dose curve; as a rule, active = well fitted curve in the direction sought with a large enough effect; inconclusive = small, poorly fitted or top-dose-only effect, or another doubt; inactive = no such curve, though single readings can be large; an effect the other way counts as inactive or inconclusive. % is set by controls: 0 for no effect and ±100 for the full control effect; potency is the fitted concentration of half-maximal effect.

SMILES	RE007 growth inh	HCV inhibitor	LASV entry inh	FMDV antiviral	Sm TGR block	MARV entry inh
CCCn1c(CC)nc([N+](=O)[O-])c1Sc1ccc(F)cc1	-6%	-27%	-2%	18µM*	45µM*	-2%
CCN(CC)S(=O)(=O)c1ccc(OC)c(NC(=S)Nc2cc(C)ccc2C)c1	/	-21%	-1%	/	-25%	4%
COc1ccc(N2CCN(C(CNS(=O)(=O)c3ccc(OC)c(C)c3)c3ccco3)CC2)cc1 (configuration not stated)	/	/	5.6µM*	-3%	-1%	/
Nc1nnc(SC2CC(=O)N(c3ccccc3)C2=O)s1 (configuration not stated)	28µM*	13%	11%	-13%	2.5µM*	-6%
Cc1[nH]n(-c2ccccc2)c(=O)c1C(C[N+](=O)[O-])c1ccccc1Cl (configuration not stated)	32µM*	2%	5%	-13%	29%	35%
CCOC(=O)CCN1C(=O)[C@@H]2[C@H]3[C@H](O)[C@H](O)CC(=NNC(=O)OCc4ccc(OC)cc4)[C@H]3CC[C@H]2C1=O	/	/	0.17µM*	/	/	22%[14.2 µM]
CCOc1c(OC(C)=O)ccc(/C=C/c2ccc3cccc(OC(C)=O)c3n2)c1[N+](=O)[O-]	15%	8.9µM*	?	23%	-23%	10%
CCCOc1ccc(C(=O)C(CN2CCCC2)c2ccccc2)cc1 (configuration not stated)	-3%	?	?	18µM*	-12%	?
O=C(NCc1cccnc1)c1ccc(-c2cc(Cl)ccc2Cl)o1	-16%	?	?	0%	40µM*	?
COc1ccc(NC(=S)Nc2cc(C)[nH]n2)cc1Cl	10%	-11%	?	39%	?	?
Cc1ccc(S(=O)(=O)N(CC(=O)NCc2ccco2)Cc2ccc(F)cc2)cc1	27%	14%	-24%	-6%	40µM*	-9%
CC1(C)CC(=O)C=C(NC2=CC3OC(c4ccccc4)OCC3OC2=O)C1 (configuration not stated)	-16%	?	?	8.9µM*	20µM*	14µM*
COc1ccc(N2CC(NC(=O)c3ccc(S(=O)(=O)N4CCCCC4)cc3)CC2=O)cc1OC (configuration not stated)	/	/	9%[46.1 µM]	-11%	-5%	/
CN(C)S(=O)(=O)c1ccc(C(=O)NCCSc2c(-c3ccc(Cl)cc3)[nH]c3ccccc23)cc1	/	/	?	?	4%	?
CCOCCCNC(=S)N1CCCN(c2nc3c(C)c(C)ccc3cc2C#N)CC1	0%	10µM*	-28%[46.1 µM]	-7%	20%	?
O=C(C[C@@H](c1ccco1)S(=O)(=O)c1ccccc1)c1ccc(F)cc1	/	/	/	/	/	4%
CCNC(=O)/C(C#N)=C/c1c(N(Cc2ccccc2)Cc2ccccc2)nc2ccccn2c1=O	31%	11µM*	?	-25%	-9%	?
CC(NCc1ccc(Cl)cc1)C(O)c1ccccc1 (configuration not stated)	0%	2%	22%	/	6%	?
CC(NC(=O)c1ccccc1NC(=O)c1nsc2ccccc12)c1ccccc1 (configuration not stated)	/	/	?	19%	3%	/
Cc1cc(C)nc(N(C#N)CCOc2ccccc2)n1	-6%	?	-1%	23%	-2%	?
COc1ccccc1-c1cnn2c(NCCc3ccccc3)cc(C)nc12	?	10µM*	-32%[46.1 µM]	28%	0%	-2%[46.1 µM]
CCOC(=O)C1(CCOc2ccccc2)CCN(Cc2ccc(OC)cc2)CC1	7%	13µM*	/	?	/	/
Cc1cccc(-c2oc3ccccc3c2C#CCCO)c1	-6%	?	/	-8%	16µM*	/
CCc1ccccc1Nc1sc(C(=O)c2ccccc2)c(N)c1S(=O)(=O)c1ccccc1	/	/	?	-4%	-15%	?
O=C(NCC1(N2CCOCC2)CCCC1)c1cnn(-c2ncc3c(n2)-c2ccccc2CC3)c1C1CC1	/	/	/	0%	/	/
SMILES	RE007 growth inh	HCV inhibitor	LASV entry inh	FMDV antiviral	Sm TGR block	MARV entry inh
COc1ccc(-n2nc3c(c2NC(=O)c2cc4ccccc4o2)CS(=O)(=O)C3)cc1	10%	18%	9%	-12%	50µM*	2%
COc1ccccc1N(C)S(=O)(=O)c1ccc(C(=O)Nc2nc(C)cs2)cc1	-1%	?	?	28µM*	-2%	16µM*
CCN(CC)c1c([N+](=O)[O-])ncn1C	7%	-1%	-1%	-13%	-13%	-16%
Cc1ccc(N2CCN(C(=O)c3ccccc3)CC2)c(C)c1	11%	-8%	22%	0%	6%	-6%
COc1cc(/C=C2\SC(=Nc3ccc(O)cc3)NC2=O)cc(OC)c1OC	-2%	4µM*	?	-7%	7%	?
CCN(CC)c1ccc(/C=C/C(=O)c2cccnc2)cc1	19%	-8%	/	-12%	4%	/
Cc1ccc(C)c(N2CCN(C(=O)C3CCCN(S(=O)(=O)c4c(C)noc4C)C3)CC2)c1 (configuration not stated)	-13%	11µM*	/	-22%	6%	-6%
CN1c2ccccc2C(C)(C)C12CCCC(=O)N2 (configuration not stated)	-9%	1%	20%	2%	20µM*	?
Cn1nc(C(C)(C)C)cc1C(=O)NCc1cc(F)cc2c1OCOC2	-3%	?	/	13µM*	25%	/
Cc1cc(Br)ccc1NC(=O)CN1C(=O)C2CC=CCC2C1=O (configuration not stated)	58%	10%	/	-7%	13µM*	/
CCOC(=O)c1ccc(NC(=O)c2cccc(S(=O)(=O)N3CCOCC3)c2)cc1	13%	3.5µM*	?	?	-7%	?
Cc1ccc(OCC(=O)N/N=C/c2ccccc2)c([N+](=O)[O-])c1	-20%	7%	1%	13%	0%	0%[46.1 µM]
OC[C@H]1O[C@@H](n2cnc3cncnc32)[C@H](O)[C@@H]1O	/	/	?	-25%	/	?
Cc1ccc(Cl)cc1N1CCN(C2CCCCC2NS(=O)(=O)c2ccccc2)CC1 (configuration not stated)	-6%	18%	/	?	2%	/
COC(=O)CC1c2ccccc2C=C(/C=C/c2ccc3c(c2)OCO3)N1C(=O)OC (configuration not stated)	/	/	/	/	/	-18%[14.2 µM]
N#Cc1c(N)nc(SCc2ccccc2)c(C#N)c1-c1ccco1	7%	?	-25%	/	50µM*	?
O=C(/C=C/c1ccco1)NCCCN1CCOCC1	7%	-2%	0%	-5%	11µM*	?
CCCc1ccc(S(=O)(=O)N2CCC(c3nnnn3-c3ccc(OC)cc3)CC2)cc1	/	/	5%[46.1 µM]	-4%	-1%	-3%[46.1 µM]
O=C(Nc1ccc(F)cc1)C(c1ccncc1)N1CCN(C(=O)c2ccco2)CC1 (configuration not stated)	-21%	/	/	-16%	/	/
O=C(NCCc1ccccc1)c1ccc(CSc2nc3ccncc3n2Cc2cccc(F)c2)cc1	/	/	-20%[46.1 µM]	8%	0%	12%[46.1 µM]
O=C(CN1C(=O)C2(SCC(=O)N2c2ccccc2)c2ccccc21)NCc1ccccc1 (configuration not stated)	/	/	17%[46.1 µM]	-9%	4%	/
O=C(COC(=O)c1ccccc1Br)NC(=O)NCc1ccccc1	-1%	-7%	/	-2%	/	/
Cc1cc(C)c(C)c(OCC(=O)Nc2ccc(S(=O)(=O)Nc3nc(C)cc(C)n3)cc2)c1	/	/	-7%[46.1 µM]	62%	-7%	17%[46.1 µM]
